{"source": "PubChem BioAssay", "note": "Values joined by “and” are separate entries in the source; they are usually repeats but may differ in a detail not shown here. Equal values may be shown once. Active and inactive are the calls of the source. Cut-off read from the data, not from the text of the source: active = plate-normalised HSF1 focus index below about 0.46; inactive = the rest."}
{"test": "viability loss with induced miR-34 in A549 – imaging, A549 dox-inducible miR-34, nuclei and caspase counts, primary screen (AID 1347080)", "conditions": "A549 miR-34 inducible, Hoechst nuclei count, 48 h; measured here: total cells with miR-34 induction; stronger effect = lower value"}
{"compound": "Cc1ccc2nc(NCCN)c3ncc(C)n3c2c1", "cell count": 6190}
{"compound": "CC(C)c1cnn2c(NCc3ccccc3)cc(NCCCCCCN)nc12", "cell count": 7920}
{"compound": "CCOC(=O)[C@H]1O[C@@H]1C(=O)N[C@@H](CC(C)C)C(=O)NCCC(C)C", "cell count": 4650}
{"compound": "O=C1NCCc2[nH]c(-c3ccncc3)cc21", "cell count": 2250}
{"compound": "CNC(=O)c1ccc(N2C(=S)N(c3ccc(C#N)c(C(F)(F)F)c3)C(=O)C2(C)C)cc1F", "cell count": 7300}
{"compound": "Cn1cncc1[C@@](N)(c1ccc(Cl)cc1)c1ccc2c(c1)c(-c1cccc(Cl)c1)cc(=O)n2C", "cell count": 5030}
{"compound": "O=C(O)c1ccc2c(c1)nc(Nc1cccc(Cl)c1)c1ccncc12", "cell count": 5180}
{"compound": "C#Cc1cccc(Nc2ncnc3cc(OCCOC)c(OCCO)cc23)c1", "cell count": 2660}
{"compound": "CC(C)CC(=O)Nc1n[nH]c2c1CN(C(=O)C1CCN(C)CC1)C2(C)C", "cell count": 1320}
{"compound": "CNC(=O)Nc1ccc(-c2nc(N3CC4CCC(C3)O4)c3cnn(C4CCC5(CC4)OCCO5)c3n2)cc1", "cell count": 3730}
{"compound": "C=CCn1c(=O)c2cnc(Nc3ccc(N4CCN(C)CC4)cc3)nc2n1-c1cccc(C(C)(C)O)n1", "cell count": 1400}
{"compound": "O=C(O)[C@H](Cc1c[nH]c2ccccc12)N1C(=O)c2ccccc2C1=O", "cell count": 7740}
{"compound": "COc1ccc(F)c(F)c1C(=O)c1cnc(NC2CCN(S(C)(=O)=O)CC2)nc1N", "cell count": 1740}
{"compound": "Cc1ccc(S(=O)(=O)OCC(=O)Nc2ccc(C(=O)O)c(O)c2)cc1", "cell count": 6690}
{"compound": "O=C(NC1CCNCC1)c1[nH]ncc1NC(=O)c1c(Cl)cccc1Cl", "cell count": 1340}
{"compound": "CN(C)CCN1C(=O)c2cccc3cc(N)cc(c23)C1=O", "cell count": 1750}
{"compound": "NCC(=O)Nc1ccc(-n2nc(C(F)(F)F)cc2-c2ccc3c(ccc4ccccc43)c2)cc1", "cell count": 2160}
{"compound": "CC(C)(C)c1cc(C(C)(C)C)c(NC(=O)c2c[nH]c3ccccc3c2=O)cc1O", "cell count": 5220}
{"compound": "CCCCCCCCCCCC(CC1OC(=O)C1CCCCCC)OC(=O)C(CC(C)C)NC=O", "note": "(centres undefined)", "cell count": "9250 and 6710"}
{"test": "viability loss with induced miR-34 in A549 – imaging, A549 dox-inducible miR-34, nuclei and caspase counts, primary screen (AID 1347080)", "conditions": "A549 miR-34 inducible, Hoechst nuclei count, 48 h; measured here: total cells without miR-34 induction"}
{"compound": "Cc1ccc2nc(NCCN)c3ncc(C)n3c2c1", "cell count": 5680}
{"compound": "CC(C)c1cnn2c(NCc3ccccc3)cc(NCCCCCCN)nc12", "cell count": 8080}
{"compound": "CCOC(=O)[C@H]1O[C@@H]1C(=O)N[C@@H](CC(C)C)C(=O)NCCC(C)C", "cell count": 4800}
{"compound": "O=C1NCCc2[nH]c(-c3ccncc3)cc21", "cell count": 2160}
{"compound": "CNC(=O)c1ccc(N2C(=S)N(c3ccc(C#N)c(C(F)(F)F)c3)C(=O)C2(C)C)cc1F", "cell count": 8360}
{"compound": "Cn1cncc1[C@@](N)(c1ccc(Cl)cc1)c1ccc2c(c1)c(-c1cccc(Cl)c1)cc(=O)n2C", "cell count": 4560}
{"compound": "O=C(O)c1ccc2c(c1)nc(Nc1cccc(Cl)c1)c1ccncc12", "cell count": 6500}
{"compound": "C#Cc1cccc(Nc2ncnc3cc(OCCOC)c(OCCO)cc23)c1", "cell count": 3380}
{"compound": "CC(C)CC(=O)Nc1n[nH]c2c1CN(C(=O)C1CCN(C)CC1)C2(C)C", "cell count": 1210}
{"compound": "CNC(=O)Nc1ccc(-c2nc(N3CC4CCC(C3)O4)c3cnn(C4CCC5(CC4)OCCO5)c3n2)cc1", "cell count": 3320}
{"compound": "C=CCn1c(=O)c2cnc(Nc3ccc(N4CCN(C)CC4)cc3)nc2n1-c1cccc(C(C)(C)O)n1", "cell count": 1100}
{"compound": "O=C(O)[C@H](Cc1c[nH]c2ccccc12)N1C(=O)c2ccccc2C1=O", "cell count": 8070}
{"compound": "COc1ccc(F)c(F)c1C(=O)c1cnc(NC2CCN(S(C)(=O)=O)CC2)nc1N", "cell count": 1770}
{"compound": "Cc1ccc(S(=O)(=O)OCC(=O)Nc2ccc(C(=O)O)c(O)c2)cc1", "cell count": 7480}
{"compound": "O=C(NC1CCNCC1)c1[nH]ncc1NC(=O)c1c(Cl)cccc1Cl", "cell count": 1260}
{"compound": "CN(C)CCN1C(=O)c2cccc3cc(N)cc(c23)C1=O", "cell count": 1460}
{"compound": "NCC(=O)Nc1ccc(-n2nc(C(F)(F)F)cc2-c2ccc3c(ccc4ccccc43)c2)cc1", "cell count": 1800}
{"compound": "CC(C)(C)c1cc(C(C)(C)C)c(NC(=O)c2c[nH]c3ccccc3c2=O)cc1O", "cell count": 5840}
{"compound": "CCCCCCCCCCCC(CC1OC(=O)C1CCCCCC)OC(=O)C(CC(C)C)NC=O", "note": "(centres undefined)", "cell count": "10300 and 7610"}
{"test": "compounds altering HSF1 focus formation in cells – imaging, Selleck Cancer Library (AID 1347162)", "conditions": "human cells, HSF1 nuclear foci imaging, at 10 µM; SSMD: measured here: HSF1 foci SSMD mean; cell count: measured here: cell number; plate-normalised HSF1 focus index: stronger effect = lower value"}
{"compound": "CN(C)CCCN=c1c2ccccc2n(C)c2[nH]c(=O)n(C)c(=O)c12", "plate-normalised HSF1 focus index": "0.997 (inactive)", "SSMD": -0.045, "cell count": 6580}
{"compound": "C[C@]1(c2nc3c(C(N)=O)cccc3[nH]2)CCCN1", "SSMD": 0.253, "cell count": 7190, "plate-normalised HSF1 focus index": "1.01 (inactive)"}
{"compound": "CNC(=O)c1ccc(N2C(=S)N(c3ccc(C#N)c(C(F)(F)F)c3)C(=O)C2(C)C)cc1F", "cell count": 6500, "plate-normalised HSF1 focus index": "1.02 (inactive)", "SSMD": 0.472}
{"compound": "Cn1cncc1[C@@](N)(c1ccc(Cl)cc1)c1ccc2c(c1)c(-c1cccc(Cl)c1)cc(=O)n2C", "plate-normalised HSF1 focus index": "0.564 (inactive)", "SSMD": -8.89, "cell count": 4640}
{"compound": "O=C(O)c1ccc2c(c1)nc(Nc1cccc(Cl)c1)c1ccncc12", "cell count": 7390, "plate-normalised HSF1 focus index": "1.02 (inactive)", "SSMD": 0.462}
{"compound": "CC(C)C[C@H](NC(=O)CNC(=O)c1cc(Cl)ccc1Cl)B(O)O", "plate-normalised HSF1 focus index": "0.988 (inactive)", "SSMD": -0.17, "cell count": 6790}
{"compound": "CC1(C)CCC(c2ccc(Cl)cc2)=C(CN2CCN(c3ccc(C(=O)NS(=O)(=O)c4ccc(N[C@H](CCN5CCOCC5)CSc5ccccc5)c(S(=O)(=O)C(F)(F)F)c4)cc3)CC2)C1", "plate-normalised HSF1 focus index": "0.875 (inactive)", "cell count": 6830, "SSMD": -3.49}
{"compound": "CC(C)CC(=O)Nc1n[nH]c2c1CN(C(=O)C1CCN(C)CC1)C2(C)C", "cell count": 7270, "SSMD": -5.41, "plate-normalised HSF1 focus index": "0.661 (inactive)"}
{"compound": "C=CCn1c(=O)c2cnc(Nc3ccc(N4CCN(C)CC4)cc3)nc2n1-c1cccc(C(C)(C)O)n1", "cell count": 6680, "plate-normalised HSF1 focus index": "1.07 (inactive)", "SSMD": 1.04}
{"compound": "O=C(O)[C@H](Cc1c[nH]c2ccccc12)N1C(=O)c2ccccc2C1=O", "cell count": 7570, "plate-normalised HSF1 focus index": "1.16 (inactive)", "SSMD": 2.52}
{"compound": "O=C(NC1CCNCC1)c1[nH]ncc1NC(=O)c1c(Cl)cccc1Cl", "cell count": 7300, "SSMD": -4.94, "plate-normalised HSF1 focus index": "0.823 (inactive)"}
{"compound": "CC(C)C[C@H](NC(=O)CNC(=O)c1cc(Cl)ccc1Cl)B1OC(=O)CC(CC(=O)O)(C(=O)O)O1", "note": "(some centres undefined)", "plate-normalised HSF1 focus index": "1.18 (inactive)", "SSMD": 2.92, "cell count": 7560}
